According to PubChem BioAssay AID1345085 (National Center for Advancing Translational Sciences (NCATS), 2018):
Records with an inconclusive call do not appear. Active and inactive are the calls of the source. The call rests on the fitted dose curve; in most records, active means well fitted cell-killing curve with a large enough effect; inconclusive means small, poorly fitted or top-dose-only effect, or effect the other way; inactive means no such curve, though single readings can be large or run the other way.

The molecules below were run on SW626 (assay: Confirmatory qHTS for gynecologic anti-cancer compounds from libraries of approved drugs and bioactive compounds). Conditions: gynecologic cancer cell panel viability, ATPlite luminescence, 48 h; series mostly up to 57.6 µM.
How it was run: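 Seeding 1,000 cells per well preceded overnight (16 h) attachment, after which 48 h drug treatment across 57.5 uM–0.977 nM (11 points) was applied. Remaining cellular ATP, detected by ATPlite luminescence, defined IC50.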
Further: nearly all actives have a fitted effect of over 55% in size.
On the % scale 0 is the no-effect control and ±100 the full control effect; potency means the concentration at half of the fitted maximal effect.

| SMILES | Potency | activity change, negative = viability loss |
| --- | --- | --- |
| CC(C)[C@@H](CS(=O)(=O)C(C)C)N1C(=O)[C@@](C)(CC(=O)O)C[C@H](c2cccc(Cl)c2)[C@H]1c1ccc(Cl)cc1 | inactive |  |
| CC[C@@]1(O)C(=O)OCc2c1cc1n(c2=O)Cc2cc3cc(O)ccc3nc2-1 | 0.217 µM (active) |  |
| CC(C)CC(=O)Nc1n[nH]c2c1CN(C(=O)C1CCN(C)CC1)C2(C)C | inactive |  |
| COc1cc(N2CCC(N)CC2)ccc1Nc1ncc(Cl)c(-c2c[nH]c3ccccc23)n1 | 21.7 µM (active) |  |
| O=C1c2c(O)ccc(O)c2C(=O)c2c(NCCNCCO)ccc(NCCNCCO)c21 | 6.85 µM (active) |  |
| CCCCc1nc2cc(/C=C/C(=O)NO)ccc2n1CCN(CC)CC | 0.769 µM (active) |  |
| CCCCN(CCCC)C(=O)CN1C[C@H](c2ccc3c(c2)OCO3)[C@@H](C(=O)O)[C@@H]1c1ccc(OC)cc1 | inactive |  |
| CN(C)CC/C=C1\c2ccccc2COc2ccccc21 | inactive |  |
| O=c1c2ccccc2nc2n1CCc1c-2[nH]c2ccccc12 | inactive |  |
| CC1=C(CO)C(=O)O[C@@H]([C@@H](C)[C@H]2CC[C@H]3[C@@H]4C[C@H]5O[C@]56[C@@H](O)C=CC(=O)[C@]6(C)[C@H]4CC[C@]23C)C1 | 5.3 µM (active) |  |
| CCN(CC)CCNC(=O)c1c(C)[nH]c(/C=C2\C(=O)Nc3ccc(F)cc32)c1C | 22.4 µM (active) |  |
| O=c1[nH]c(=O)n([C@H]2C[C@H](O)[C@@H](CO)O2)cc1F | inactive |  |
| CC(C)C[C@H](NC(=O)[C@@H](NC(=O)c1cccc(-c2ccccc2)n1)[C@@H](C)O)B(O)O | 0.0385 µM (active) |  |
| N=C(N)c1ccc(OCCCCCOc2ccc(C(=N)N)cc2)cc1 | inactive |  |
| CN(C)C/C=C/C(=O)Nc1cc2c(Nc3ccc(F)c(Cl)c3)ncnc2cc1OC1CCOC1 (configuration not stated) | 27.3 µM (active) |  |
| CS(=O)(=O)c1ccc(C(=O)Nc2ccc(Cl)c(-c3ccccn3)c2)c(Cl)c1 | inactive |  |

| SMILES | Potency | activity change, negative = viability loss |
| --- | --- | --- |
| Cc1ccc(C(=O)Nc2ccc(CN3CCN(C)CC3)c(C(F)(F)F)c2)cc1C#Cc1cnc2[nH]ncc2c1 | 1.72 µM (active) |  |
| CS(=O)(=O)c1ccc(-c2cnc(N)c(C(=O)Nc3ccccc3)n2)cc1 | inactive |  |
| O=c1[nH]c(=O)n([C@H]2C[C@H](O)[C@@H](CO)O2)cc1C(F)(F)F | inactive |  |
| CNC1CCC(N(Cc2cccc(-c3ccncc3)c2)C(=O)c2sc3ccccc3c2Cl)CC1 (configuration not stated) | 30.6 µM (active) |  |
| Cc1nc(NC(=O)N2CCCC2C(N)=O)sc1-c1csc(C(C)(C)C)n1 (configuration not stated) | inactive |  |
| CC(=O)OC12COC1CC(O)C1(C)C(=O)C(O)C3=C(C)C(OC(=O)C(O)C(NC(=O)OC(C)(C)C)c4ccccc4)CC(O)(C(OC(=O)c4ccccc4)C21)C3(C)C (configuration not stated) | inactive |  |
| Cc1[nH]c2ccccc2c1CCNCc1ccc(/C=C/C(=O)NO)cc1 | 0.0968 µM (active) |  |
| COC(C)(C)CCn1nc(Nc2c(C)cccc2C)c2cnc(Nc3ccc(OCCN4CCCC4)c(F)c3)nc21 | 19.3 µM (active) |  |
| CC[C@H](Nc1ncnc2nc[nH]c12)c1nc2cccc(F)c2c(=O)n1-c1ccccc1 |  | -5.07% [at 10.7 µM] (inactive) |
| O=C(c1ccc(F)c(F)c1Nc1ccc(I)cc1F)N1CC(O)([C@@H]2CCCCN2)C1 | 9.68 µM (active) |  |
| Cc1csc(NC(=O)c2sc3nc4c(c(C(F)(F)F)c3c2N)CCC4)n1 | 1.72 µM (active) |  |
| CC[C@@]1(O)C(=O)OCc2c1cc1n(c2=O)Cc2c-1nc1ccccc1c2/C=N/OC(C)(C)C | 0.217 µM (active) |  |
| NC(=O)Nc1cc(-c2cccc(F)c2)sc1C(=O)NC1CCCNC1 (configuration not stated) | 0.306 µM (active) |  |
| C[C@@H](Oc1cc(-c2cnn(C3CCNCC3)c2)cnc1N)c1c(Cl)ccc(F)c1Cl | 21.7 µM (active) |  |
| O=C1N(c2ccccc2)c2ccccc2C1(Cc1ccncc1)Cc1ccncc1 | inactive |  |
| NC(=O)c1cnc(-c2ccc(C3(N)CCC3)cc2)c(-c2ccccc2)c1 | 24.3 µM (active) |  |
